Molecular target: Hexose transporter 1 (Plasmodium falciparum) (UniProt O97467)
Experiment: ST_JUDE_LEISH: Cytotoxicity at 2uM final concentration against transgenic Leishmania Mexicana promastigotes LmPfHT that are glucose transport deficient and complemented with the Plasmodium falciparum hexose transporter. Activity is measured by DNA content using SYBR green in vitro
Assay type: functional

Row | SMILES | inhibition [%]
1 | COc1cc(C(=O)NC2CC(C)(C)N(C)C(C)(C)C2)ccc1-c1cc2cc(Cl)c(Cl)cc2[nH]1 | -1.54
2 | O=C1c2ccccc2-n2c1nc1ccccc1c2=O | -2.55
3 | CCC(C)NS(=O)(=O)c1ccc2nc(Nc3cccc(SC)c3)n(C(C)C(C)C)c2c1 (centres undefined) | 4.3
4 | C#CCN(Cc1ccc2[nH]c(N)nc(=O)c2c1)c1ccc(C(=O)N[C@@H](CCC(=O)O)C(=O)O)cc1 | 3.35
5 | COc1ccc2nccc([C@@H](O)CN3CCC(NC(=O)C(c4ccsc4)N4CCN(c5ccccc5OC)CC4)CC3)c2c1 (some centres undefined) | 1.41
6 | COc1ccc(CN2CCCN(Cc3cccc(C(=O)Nc4ccc(C)c(F)c4)c3)CC2)cc1 | -1.26
7 | CCCCCCn1c(Sc2ccc(C#N)c([N+](=O)[O-])c2)nnc1-c1ccc(Cl)cc1 | 7.85
8 | Cc1nnsc1C(=O)Nc1ccc(-c2cccc(-c3nc4cc(F)ccc4[nH]3)c2)cc1 | 1.3
9 | O=C(NCc1ccccc1)c1ncn(CCCN2CCC(N3CCCC3)CC2)c1-c1ccc(Cl)c(Cl)c1 | -1.01
10 | CCC(=O)Nc1ccc(C(O)CN2CCC3(C=Cc4ccccc4O3)CC2)cc1 (centres undefined) | 2.65
11 | CCCCC([C@@H](Cc1ccc2ccccc2c1)C(=O)N[C@H](C(=O)NC)C(C)(C)C)N(O)C=O (some centres undefined) | -0.31
12 | N#Cc1ccc(C=CC(=O)NC2CCC(CCN3CCc4ccc(-c5cnccn5)cc4CC3)CC2)cc1 (centres undefined) | 2.97
13 | CN(C)CCNC(=O)c1ccc2c(c1)n(C1CCN(S(=O)(=O)c3ccc(-c4ccccc4)cc3)CC1)c(=O)n2CC1CCCCC1 | -0.94
14 | C[C@H](NC(=O)C1CCCC1)C(=O)Nc1ccc(-c2ccc(-c3nc4cc(C(F)(F)F)ccc4[nH]3)cc2)cc1 | 0.76

From ChEMBL document CHEMBL3433997, “St. Jude Leishmania screening dataset” (2016)
